# Pf Dd2 growth: Plasmodium falciparum Dd2 growth inhibition | P. falciparum Dd2 growth, SYBR Green, 72 h | Potency, µM (highest dose often 28.9 µM), inactives show at the highest dose activity, negative = inhibition, hits mostly inhibitors | hit rate 4.3% among 120,000; active = well fitted inhibition curve with a large enough effect;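 note: plate controls were DMSO vehicle for no effect and reference drug for full effect; nearly all actives have a fitted effect of over 65% in size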
#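 Readout: SYBR Green fluorescence, 485 nm excitation, 535 nm emission, after ~16 h lysis at 37C. Before that, Dd2-infected red cells (2.5% hematocrit) grew 72 h with compound, 29 uM top final concentration.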
# An asterisk follows results filed as active; i = inactive; [ ] = another dose, or the depositor's remark. Only a selection was taken, and hits are over-represented in it overall. Potency is the fitted concentration of half-maximal effect.
SMILES,Pf Dd2 growth
CCCCn1cc(S(=O)(=O)c2ccc(OC)cc2)c(=O)c2cc(F)c(F)cc21,0.8%
COc1ccc(C(=O)N2C[C@@H]3C[C@H]2C(=O)Nc2ccccc2O3)cc1,i
CNC(=O)N1CCC(N2CC3CC(C2)[C@H]2CCCC(=O)N2C3)CC1 (some centres not stated),3.0%
CNC(=O)c1cc(-c2ccc(N3CCOCC3)cc2)cc2c1OCCN2Cc1cccnc1,10µM*
CN1CC(=O)N(c2ccccc2)Cc2c(NCc3ccc(F)cc3)ncnc21,-15.2%
COc1ccc(CC(=O)N2CCc3nc(-c4cccnc4)[nH]c3C2)cc1,4.2%
Cn1c(CO)nnc1C1CCN(c2ncncc2C(=O)O)CC1,-11.6%
COCCCNc1oc(-c2ccc(COc3ccccc3C)o2)nc1C#N,-27.2%
CN(C)S(=O)(=O)c1ccc(C(=O)N2CC(=O)Nc3ccc(Br)cc3C2c2ccc(F)cc2)cc1 (configuration not stated),0.2%
COc1ccc(NC(=O)C2CCN(c3cc(C(F)(F)F)ncn3)CC2)cc1,i
O=C(NCc1ccc2c(c1)OCO2)c1ccc2c(c1)N(Cc1c(F)cccc1Cl)C(=O)c1ccccc1S2,7.08µM*
COc1ccc2c(c1)-c1nc(NC(=O)c3ccccc3F)sc1CC2,-16.2%
Cc1ccc(Nc2c(-c3ccc(N4CCOCC4)cc3)nc3ccc(C)cn23)cc1,11.3%
CCc1nc2nccc(-c3ccc(OC)cc3F)n2n1,i
COCCN1C(=O)C(CC(=O)O)=C2CCCCC21 (configuration not stated),5.2%
CCCn1c(CCC(=O)Nc2cccc(CC)c2)nc2cccnc21,-7.5%
COCCCn1c(C)cnc1C1CCN(C(=O)Nc2ccc(C)c(C)c2)C1 (configuration not stated),i
COC(=O)CNC(=O)c1nc(-c2ccc(Cl)cc2Cl)c2ccccn12,21.3%
C[C@@H](NC(=O)C[C@@H]1c2nc(NC(=O)CC(C)(C)C)sc2C[C@@H]2[C@](C)(CO)[C@H](O)CC[C@]21C)c1ccccc1,11.2µM*
COc1ccc(NC(=O)C2CCN(c3nc4ccccc4nc3C(F)(F)F)CC2)cc1,i
CCOCCn1c(=O)[nH]c2cc(C(=O)N3CCS(=O)(=O)CC3)ccc21,10.3%
COc1ccccc1-c1[nH]nc2ncc(C(=O)N3CCC(c4ccccc4)CC3)nc12,14.1µM*
Cc1ccc(S(=O)(=O)c2nnn3c2nc(N2CCN(c4cccc(C)c4C)CC2)c2ccccc23)cc1C,i
COc1ccccc1N1CCN(C(=O)C[C@@H]2CCNC[C@@H]2Cc2cc(COc3ccccc3)on2)CC1,-29.0%
Cc1cccc(CCNc2ncc(C(C)(C)C(=O)O)c(N3CCOCC3)n2)n1,-11.0%
SMILES,Pf Dd2 growth
COc1ccc(Cl)cc1C(=O)N1C[C@@H](CO)[C@H](c2ccncc2)C1,-10.1%
Cc1ccc(-c2nc(-c3nnn4c3COC(c3ccccc3Cl)C4)no2)cc1 (configuration not stated),-8.7%
CCCCN(C)CCCNC(=O)Cn1ncc2c3ccccc3n(Cc3ccccc3F)c2c1=O,5.62µM*
COc1ccc(Nc2c(-c3cc(Br)ccc3O)nc3ncccn23)cc1OC,1.26µM*
Cc1ccc2nc(CO[C@H]3CN(Cc4ccc(C(F)(F)F)cc4)C[C@H]3F)[nH]c2c1,8.91µM*
O=C1Cc2cc(S(=O)(=O)Nc3cccc(C(F)(F)F)c3)cc3c2N1CCC3,i
O=c1ccc(-c2cc(-c3cccc(N4CCOCC4)c3)cn3cncc23)c[nH]1,7.94µM*
COc1cncc(Nc2cnc3ccc(-c4ccccc4OC)nn23)c1,2.51µM*
Cc1nnc(NC(=O)c2cccn(Cc3cccc([N+](=O)[O-])c3)c2=O)s1,-15.4%
Cc1ccccc1OCC(=O)Nc1nnc(SCc2cc(=O)n3cc(Cl)ccc3n2)s1,-7.0%
COC(=O)[C@@H]1Cc2c([nH]c3ccccc23)[C@H]2C[C@@H](NCCc3cnc[nH]3)C[C@@H](c3ccccc3F)N21,i
COc1ccccc1CNC(=O)c1cc(S(=O)(=O)N2CCCC(C)C2)cn1C (configuration not stated),-17.5%
CCOc1ccccc1NC(=O)N1CC[C@@H]2C(=O)NCCCCCCN(Cc3ccncc3)[C@@H]2C1,-24.9%
CCCC1=Nc2cc(C(=O)NCCCN(CC)CC)ccc2Sc2ccccc21,-7.6%
COc1ccc(NC(=O)[C@@H]2C[C@@H](c3ccc(F)cc3)N([S+](=O)([O-])c3cccnc3)C2)c(C)c1,-21.7%
O=C(NCc1nnc2cc(-c3nc(C4CC4)no3)ccn12)c1c(F)cccc1F,i
Cc1cccc(NC(=O)N2CCCCC2c2nc(-c3cnccn3)n[nH]2)c1 (configuration not stated),-2.9%
CCCCNC(=O)CCN(CCCOC)C(=O)c1cc(C)oc1C,-13.0%
Cn1nnnc1C1CCCN(C(=O)C2CC2)C1 (configuration not stated),7.1%
O=C(c1ccc(F)cc1F)N1CCC(Cc2nc(-c3cnccn3)no2)CC1,16.4%
Cc1ccc(N2C(=O)c3n[nH]c(C)c3C2c2ccc(Cl)cc2)cc1 (configuration not stated),-18.0%
Cc1cccc(-n2nc(C)c(CCC(=O)NC3CC3)c2Oc2ccccc2C)c1,-0.6%
CN(C)[C@@H]1CN(C(=O)c2ccccc2OC(F)(F)F)C[C@H]1CO,23.7%
Cc1ccc(NC(=O)/C(C#N)=C\c2ccc(Cl)cc2Cl)cc1C,8.3%
O=C(CC1CCN(S(=O)(=O)c2ccc(F)c(F)c2)C1)NCc1ccccc1 (configuration not stated),-5.7%
SMILES,Pf Dd2 growth
COc1cc(=O)n2c(c1C(=O)Nc1ccc(F)cc1)CCCC2,1.0%
c1cncc(-c2nc3ncccc3[nH]2)c1,-5.9%[44.1 µM]
NC(=O)[C@H](Cc1ccc(O)cc1)NC(=O)C1=C[C@@H](NS(=O)(=O)c2cccs2)[C@@H](O)[C@H](O)C1,9.2%
COc1ccc(-c2cnn3c(C)cc(C)nc23)cc1OC,-0.6%
CCOc1ccc(CC(=O)N2CCC[C@H]2c2nc(-c3ccccc3)no2)cc1OCC,-31.6%
CC(=O)Nc1ccc(CN2CCc3nc(C4CC4)nc(-c4ccc(O)cc4)c3CC2)cc1,i
COc1cccc(N2C(=O)NC(=NC3CCCC3)C23CCN(Cc2cccn2C)C3)c1 (configuration not stated),10µM*
CC(C)CN(CCCNC(=O)Cn1ncc2c3ccccc3n(C)c2c1=O)CC(C)C,-13.5%
CN1CCCCCC(O)c2cc(C(=O)N3CCN(C4CCCCC4)CC3)ccc21 (configuration not stated),i
CC1=C[C@@H](CNC(=O)CC2(CC(=O)O)CCCC2)[C@H](C(C)C)C[C@H]1Cc1nc2ccc(C)cc2[nH]1,-11.7%
